The supplement of paper PMC10338343
± gives the standard deviation.

Tests used:
[1] = tested on: MILI (PIWIL2) piRISC loaded with L1MC piRNA (26 nt); assay: pre-steady-state target cleavage rate (min^-1); guide: L1MC piRNA 5'p-UAACUAAAUACUAUGCAAGCUGUAGG; higher = faster piRNA-guided slicing of the target
Method in brief: (§1)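 Cleave-'n-Seq reactions paired 0.1 nM transcribed, DNA-blocked target RNA library with 1 nM active affinity-purified piRISC holding one synthetic guide, plus or minus 500 nM GTSF1 partner protein, in HEPES–potassium acetate buffer at 33 °C for 0–8 or 0–960 min. After sequencing of uncleaved targets and normalisation to depth and weakly complementary targets, the pre-steady-state cleavage rate was taken from a burst-and-steady-state fit. Three trials were pooled, and k3 was capped at 0.0001 min^-1.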

[2] = tested on: EfPiwi piRISC loaded with L1MC piRNA (26 nt); assay: pre-steady-state target cleavage rate (min^-1); auxiliary factor: 500 nM Ephydatia muelleri Gtsf1; guide: L1MC piRNA 5'p-UAACUAAAUACUAUGCAAGCUGUAGG; MIWI and MILI are mouse PIWI proteins and EfPiwi is from a freshwater sponge; tags in brackets are library labels; higher = faster piRNA-guided slicing of the target
Method in brief: as §1

[3] = auxiliary factor: 500 nM mouse GTSF1
[4] = auxiliary factor: none (no GTSF1)

UCCUGGAUCAGCUUGCAAAGUAUUUAGUUA
pre-steady-state target cleavage rate [1, 3]: 0.151 ± 0.015
pre-steady-state target cleavage rate [1, 4]: 0.00946 ± 0.0023
pre-steady-state target cleavage rate [2]: 0.0218 ± 0.0057

UCCUGGAACUGCUUGCAAAGUAUUUAGUUA
pre-steady-state target cleavage rate [1, 3]: 0.117 ± 0.01
pre-steady-state target cleavage rate [1, 4]: 0.00518 ± 0.0021
pre-steady-state target cleavage rate [2]: 0.0228 ± 0.008

UCCUGGAUCAGCUUGGAUAGUAAUUAGUUA
pre-steady-state target cleavage rate [1, 3]: 0.167 ± 0.018
pre-steady-state target cleavage rate [1, 4]: 0.00352 ± 0.0023
pre-steady-state target cleavage rate [2]: 0.00256 ± 0.0025

UCCUGCUACAGUUUGCAUAGUAUUUAGUUA
pre-steady-state target cleavage rate [1, 3]: 0.296 ± 0.015
pre-steady-state target cleavage rate [1, 4]: 0.0106 ± 0.0023
pre-steady-state target cleavage rate [2]: 0.0365 ± 0.011

UCCUCCUUGUGCUUGCAUAGUAUUUAGUAA
pre-steady-state target cleavage rate [1, 3]: 0.147 ± 0.021
pre-steady-state target cleavage rate [1, 4]: 0.0033 ± 0.0024
pre-steady-state target cleavage rate [2]: 0.00675 ± 0.0029

UCCUGCUACAGCUCUGCAUAGUAUUUAGUUA
pre-steady-state target cleavage rate [1, 3]: 0.25 ± 0.016
pre-steady-state target cleavage rate [1, 4]: 0.00983 ± 0.0027
pre-steady-state target cleavage rate [2]: 0.0151 ± 0.0038

UCCUGCUACAGCUUGCAAAGUAUUAAGUUA
pre-steady-state target cleavage rate [1, 3]: 0.146 ± 0.019
pre-steady-state target cleavage rate [1, 4]: 0.00367 ± 0.0025
pre-steady-state target cleavage rate [2]: 0.00445 ± 0.0021

UCCUGGAUCAGUCUUGCAUAGUAUUUAGUUA
pre-steady-state target cleavage rate [1, 3]: 0.212 ± 0.016
pre-steady-state target cleavage rate [1, 4]: 0.0108 ± 0.0023
pre-steady-state target cleavage rate [2]: 0.0152 ± 0.0042

UCCUGGUACAGGUUGCAUACUAUUUAGUUA
pre-steady-state target cleavage rate [1, 3]: 0.111 ± 0.033
pre-steady-state target cleavage rate [1, 4]: 0.00543 ± 0.0028
pre-steady-state target cleavage rate [2]: 0.00258 ± 0.002

UCCUCCCUACAGCUUGCAUAGUAUUUAGUUA
pre-steady-state target cleavage rate [1, 3]: 0.303 ± 0.02
pre-steady-state target cleavage rate [1, 4]: 0.0107 ± 0.0027
pre-steady-state target cleavage rate [2]: 0.0606 ± 0.017

UCCUGCUUCAGCUUGCAUACUAUUUAGUUA
pre-steady-state target cleavage rate [1, 3]: 0.0698 ± 0.01
pre-steady-state target cleavage rate [1, 4]: 0.00358 ± 0.002
pre-steady-state target cleavage rate [2]: 0.00801 ± 0.0025

UCCUGCUACAGCUUGCAAAGUAUUUAGUUA
pre-steady-state target cleavage rate [1, 3]: 0.13 ± 0.012
pre-steady-state target cleavage rate [1, 4]: 0.00686 ± 0.0019
pre-steady-state target cleavage rate [2]: 0.00608 ± 0.0019

UCCUGGAAGAGCUUGCAUAGUAUUUAGUUA
pre-steady-state target cleavage rate [1, 3]: 0.223 ± 0.014
pre-steady-state target cleavage rate [1, 4]: 0.0115 ± 0.0029
pre-steady-state target cleavage rate [2]: 0.0725 ± 0.016

UCCUGGAUCAGCUUGCAUAGUCUUUAGUUA
pre-steady-state target cleavage rate [1, 3]: 0.191 ± 0.011
pre-steady-state target cleavage rate [1, 4]: 0.00789 ± 0.0024
pre-steady-state target cleavage rate [2]: 0.0204 ± 0.0053

UCCUGGUACUGCAUGCAUAGUAUUUAGUUA
pre-steady-state target cleavage rate [1, 3]: 0.222 ± 0.02
pre-steady-state target cleavage rate [1, 4]: 0.00932 ± 0.0034
pre-steady-state target cleavage rate [2]: 0.0111 ± 0.0032

UCCUCCUAGAGCUUGCAUAGUAUUUAGUUA
pre-steady-state target cleavage rate [1, 3]: 0.232 ± 0.019
pre-steady-state target cleavage rate [1, 4]: 0.00656 ± 0.0021
pre-steady-state target cleavage rate [2]: 0.0186 ± 0.0054

UCCUCCUUCAGGUUGCAUAGUAUUUAGUUA
pre-steady-state target cleavage rate [1, 3]: 0.239 ± 0.013
pre-steady-state target cleavage rate [1, 4]: 0.0102 ± 0.002
pre-steady-state target cleavage rate [2]: 0.0528 ± 0.012

UCCUGGAAGAGCUUGCAUAGUAUAUAGUUA
pre-steady-state target cleavage rate [1, 3]: 0.173 ± 0.019
pre-steady-state target cleavage rate [1, 4]: 0.00457 ± 0.0025
pre-steady-state target cleavage rate [2]: 0.0114 ± 0.0044

UCCUGGUAGAGCUUGCAUAGUAUUAAGUUA
pre-steady-state target cleavage rate [1, 3]: 0.207 ± 0.034
pre-steady-state target cleavage rate [1, 4]: 0.00672 ± 0.0026
pre-steady-state target cleavage rate [2]: 0.00385 ± 0.0022

UCCUGGAUGAGCUUGAAUAGUAUUUAGUUA
pre-steady-state target cleavage rate [1, 3]: 0.216 ± 0.011
pre-steady-state target cleavage rate [1, 4]: 0.00728 ± 0.0023
pre-steady-state target cleavage rate [2]: 0.00419 ± 0.0027

UCCUGCUCAGCUUGCAUAGUAUUUAGUUA
pre-steady-state target cleavage rate [1, 3]: 0.278 ± 0.014
pre-steady-state target cleavage rate [1, 4]: 0.00716 ± 0.0018
pre-steady-state target cleavage rate [2]: 0.065 ± 0.015

UCCUGGAUCAGCUUGCAGAGUAUUUAGUUA
pre-steady-state target cleavage rate [1, 3]: 0.111 ± 0.015
pre-steady-state target cleavage rate [1, 4]: 0.00641 ± 0.002
pre-steady-state target cleavage rate [2]: 0.00715 ± 0.0022

UCCUGGAUGUCCUUGCAUAGUGUUUAGUUA
pre-steady-state target cleavage rate [1, 3]: 0.0572 ± 0.012
pre-steady-state target cleavage rate [1, 4]: 0.00445 ± 0.0025
pre-steady-state target cleavage rate [2]: 0.00951 ± 0.0035

UCCUGCUACAGGUUGCAUAGUAUUUAGUUA
pre-steady-state target cleavage rate [1, 3]: 0.246 ± 0.011
pre-steady-state target cleavage rate [1, 4]: 0.013 ± 0.0028
pre-steady-state target cleavage rate [2]: 0.0242 ± 0.0053

UCCUGGAUGAGCUAGCAUAGUAUUAAGUUA
pre-steady-state target cleavage rate [1, 3]: 0.226 ± 0.023
pre-steady-state target cleavage rate [1, 4]: 0.00417 ± 0.0024
pre-steady-state target cleavage rate [2]: 0.00293 ± 0.0024

UCCUGGAUCAGCUUGCAUUGUAUUUAGUUA
pre-steady-state target cleavage rate [1, 3]: 0.179 ± 0.013
pre-steady-state target cleavage rate [1, 4]: 0.00955 ± 0.0024
pre-steady-state target cleavage rate [2]: 0.0179 ± 0.0038

UCCUCCUACAGCUUGCAUAGUAUUUAAUUA
pre-steady-state target cleavage rate [1, 3]: 0.11 ± 0.019
pre-steady-state target cleavage rate [1, 4]: 0.00326 ± 0.0027
pre-steady-state target cleavage rate [2]: 0.00331 ± 0.003

UCCUGCUACAGCUUGGAUAGUUUUUAGUUA
pre-steady-state target cleavage rate [1, 3]: 0.0668 ± 0.012
pre-steady-state target cleavage rate [1, 4]: 0.00289 ± 0.0027
pre-steady-state target cleavage rate [2]: 0.0172 ± 0.0039

UCCUCCUAGACCUUGCAUAGUAUUUAGUUA
pre-steady-state target cleavage rate [1, 3]: 0.237 ± 0.024
pre-steady-state target cleavage rate [1, 4]: 0.00751 ± 0.0025
pre-steady-state target cleavage rate [2]: 0.141 ± 0.041

UCCUGGUACAGCUUAGCAUAGUAUUUAGUUA
pre-steady-state target cleavage rate [1, 3]: 0.296 ± 0.018
pre-steady-state target cleavage rate [1, 4]: 0.0164 ± 0.0045
pre-steady-state target cleavage rate [2]: 0.0188 ± 0.0058

UCCUGCUACAGCUUGGUAAGUAUUUAGUUA
pre-steady-state target cleavage rate [1, 3]: 0.131 ± 0.019
pre-steady-state target cleavage rate [1, 4]: 0.00591 ± 0.0018
pre-steady-state target cleavage rate [2]: 0.00341 ± 0.0025

UCCUGGAACAGCUUGGAAAGUAUUUAGUUA
pre-steady-state target cleavage rate [1, 3]: 0.125 ± 0.0077
pre-steady-state target cleavage rate [1, 4]: 0.00969 ± 0.0023
pre-steady-state target cleavage rate [2]: 0.0164 ± 0.0053

UCCUGGAACUGCUUGCAUAGUAAUUAGUUA
pre-steady-state target cleavage rate [1, 3]: 0.159 ± 0.012
pre-steady-state target cleavage rate [1, 4]: 0.00625 ± 0.0021
pre-steady-state target cleavage rate [2]: 0.0039 ± 0.0028

UCCUCCUACAGCUUGCAAAGUAUUUACUUA
pre-steady-state target cleavage rate [1, 3]: 0.0765 ± 0.013
pre-steady-state target cleavage rate [1, 4]: 0.0033 ± 0.0019
pre-steady-state target cleavage rate [2]: 0.00282 ± 0.0024

UCCUCCCACAGCUUGCAUAGUAUUUAGUUA
pre-steady-state target cleavage rate [1, 3]: 0.296 ± 0.015
pre-steady-state target cleavage rate [1, 4]: 0.00691 ± 0.0024
pre-steady-state target cleavage rate [2]: 0.128 ± 0.029

UCCUCCUACAGCUUGCAUAGUAUCUUAGUUA
pre-steady-state target cleavage rate [1, 3]: 0.285 ± 0.022
pre-steady-state target cleavage rate [1, 4]: 0.00811 ± 0.0026
pre-steady-state target cleavage rate [2]: 0.0254 ± 0.011

UCCUCCAUGAGCUUGCAUAGUAUUUAGUUA
pre-steady-state target cleavage rate [1, 3]: 0.279 ± 0.016
pre-steady-state target cleavage rate [1, 4]: 0.00711 ± 0.0021
pre-steady-state target cleavage rate [2]: 0.0146 ± 0.004

UCCUGCUAGAGCUUGGAUAGUAUUUAGUUA
pre-steady-state target cleavage rate [1, 3]: 0.178 ± 0.014
pre-steady-state target cleavage rate [1, 4]: 0.0074 ± 0.0021
pre-steady-state target cleavage rate [2]: 0.00499 ± 0.0016

UCCUGGAUGAGCUUGCAUGGUAUUUAGUUA
pre-steady-state target cleavage rate [1, 3]: 0.195 ± 0.023
pre-steady-state target cleavage rate [1, 4]: 0.017 ± 0.0046
pre-steady-state target cleavage rate [2]: 0.0127 ± 0.0045

UCCUCCUACAGCUUCGAUAGUAUUUAGUUA
pre-steady-state target cleavage rate [1, 3]: 0.26 ± 0.017
pre-steady-state target cleavage rate [1, 4]: 0.00534 ± 0.0022
pre-steady-state target cleavage rate [2]: 0.0137 ± 0.0042

UCCUCCUACAGCUUGCAUAGUAUUUUGUUA
pre-steady-state target cleavage rate [1, 3]: 0.177 ± 0.023
pre-steady-state target cleavage rate [1, 4]: 0.0036 ± 0.0022
pre-steady-state target cleavage rate [2]: 0.00791 ± 0.0033

UCCUCCUACAGGUUGCAUUGUAUUUAGUUA
pre-steady-state target cleavage rate [1, 3]: 0.152 ± 0.012
pre-steady-state target cleavage rate [1, 4]: 0.00725 ± 0.0019
pre-steady-state target cleavage rate [2]: 0.0124 ± 0.0028

UCCUGGAUGUGCUUGCAUAGUAUGUUAGUUA
pre-steady-state target cleavage rate [1, 3]: 0.0646 ± 0.012
pre-steady-state target cleavage rate [1, 4]: 0.00452 ± 0.0032
pre-steady-state target cleavage rate [2]: 0.00406 ± 0.0038

UCCUCCUACAGCUUUGCAUAGUAUUUAGUUA
pre-steady-state target cleavage rate [1, 3]: 0.291 ± 0.017
pre-steady-state target cleavage rate [1, 4]: 0.00758 ± 0.0021
pre-steady-state target cleavage rate [2]: 0.123 ± 0.036

UCCUGGAACAGUUUGCAUAGUAUUUAGUUA
pre-steady-state target cleavage rate [1, 3]: 0.285 ± 0.014
pre-steady-state target cleavage rate [1, 4]: 0.00997 ± 0.0019
pre-steady-state target cleavage rate [2]: 0.0565 ± 0.013

UCCUGGAUCAGCUAUGCAUAGUAUUUAGUUA
pre-steady-state target cleavage rate [1, 3]: 0.281 ± 0.019
pre-steady-state target cleavage rate [1, 4]: 0.0057 ± 0.0026
pre-steady-state target cleavage rate [2]: 0.106 ± 0.02

UCCUGGUACAGGUUGGAUAGUAUUUAGUUA
pre-steady-state target cleavage rate [1, 3]: 0.303 ± 0.043
pre-steady-state target cleavage rate [1, 4]: 0.00912 ± 0.0032
pre-steady-state target cleavage rate [2]: 0.00482 ± 0.0022

UCCUCCUACAGCUUGCAUAGUAUUUAUGUUA
pre-steady-state target cleavage rate [1, 3]: 0.162 ± 0.023
pre-steady-state target cleavage rate [1, 4]: 0.00611 ± 0.0025
pre-steady-state target cleavage rate [2]: 0.00546 ± 0.0027

UCCUGGAUCACCUUGCAUACUAUUUAGUUA
pre-steady-state target cleavage rate [1, 3]: 0.0453 ± 0.011
pre-steady-state target cleavage rate [1, 4]: 0.00336 ± 0.0028
pre-steady-state target cleavage rate [2]: 0.00341 ± 0.0028

UCCUGGUUCACCUUGCAUAGUAUUUAGUUA
pre-steady-state target cleavage rate [1, 3]: 0.128 ± 0.022
pre-steady-state target cleavage rate [1, 4]: 0.00513 ± 0.0027
pre-steady-state target cleavage rate [2]: 0.0052 ± 0.0033

UCCUGGAACAGCUUGCAUAGUAAUUAGUUA
pre-steady-state target cleavage rate [1, 3]: 0.268 ± 0.022
pre-steady-state target cleavage rate [1, 4]: 0.00705 ± 0.0022
pre-steady-state target cleavage rate [2]: 0.00814 ± 0.0027
